Experiment [1] deals with Lysosomal acid glucosylceramidase (Homo sapiens) (UniProt P04062). Nature of the experiment: Glucocerebrosidase-p2 (AID 348; in the data active = potency below about 10 µM; also: potency is read from the fitted curve at half-maximal effect). The settings on record: purified GBA, blue fluorogenic substrate, 40 min. A digest of the protocol: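 Compounds titrated from 0.6 nM upwards against 0.2 nM enzyme in pH 5.9 citric acid/KH2PO4, taurocholate, tween-20; blue fluorogenic substrate 80 uM, 40 min room temperature, stopped and read Ex 365/Em 440 for AC50.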
Chain of Lysosomal acid glucosylceramidase (Homo sapiens) (P04062 whole entry, looked up): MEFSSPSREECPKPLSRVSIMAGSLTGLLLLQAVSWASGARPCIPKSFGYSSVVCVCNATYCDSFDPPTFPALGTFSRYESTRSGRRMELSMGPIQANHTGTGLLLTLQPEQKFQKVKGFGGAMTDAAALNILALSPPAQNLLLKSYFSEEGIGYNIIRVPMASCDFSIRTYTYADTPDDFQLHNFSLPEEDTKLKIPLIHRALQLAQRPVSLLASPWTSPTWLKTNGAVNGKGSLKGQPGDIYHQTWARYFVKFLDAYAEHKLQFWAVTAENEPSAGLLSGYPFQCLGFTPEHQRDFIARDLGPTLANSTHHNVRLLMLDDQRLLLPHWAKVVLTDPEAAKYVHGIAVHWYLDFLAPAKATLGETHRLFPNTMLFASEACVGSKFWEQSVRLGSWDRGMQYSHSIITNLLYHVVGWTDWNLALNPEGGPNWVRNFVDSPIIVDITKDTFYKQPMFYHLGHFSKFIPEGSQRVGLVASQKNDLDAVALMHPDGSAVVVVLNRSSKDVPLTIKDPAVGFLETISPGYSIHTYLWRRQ

The nature of experiment [2]: AP1 Signaling Pathway (AID 357; active = well fitted curve in either direction with a large enough effect, not every such curve was filed as active; also: % is scaled to controls: 0 for no effect and ±100 for the full control effect). The following applies: ME-180 AP-1-bla reporter, EGF-induced, beta-lactamase ratio, 5 h; at 7.69 µM (top of the series) unless noted. A digest of the protocol:
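ME-180 cells with beta-lactamase reporter under AP-1 response element, stimulated with EC50 EGF; compounds tested in titration series, 5 h at 37 °C. CCF4 substrate added 2.5 h at room temperature; 460/530 nm emission ratio gave %activity and AC50.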

The target in experiment [3] is Cytochrome P450 1A2 (Homo sapiens) (UniProt P05177). Description: p450-cyp1a2 (AID 410; calls by dose curve; also: potency is read from the fitted curve at half-maximal effect;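 as to activity change, negative = inhibition: -100% = full effect of reference inhibitor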). The settings on record: recombinant CYP1A2, luciferin-ME demethylation, luminescence; series mostly up to 57 µM. A digest of the protocol:
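20nM CYP1A2 with 100uM Luciferin-ME (at Km) in 100mM KPO4; compound preincubated 10 min, NADPH regeneration added, 60 min at room temperature. Luciferin quantified by luminescence after detection reagent; normalized to 57 uM furafylline.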

A short description of experiment [4]: Stat Signaling Pathway (AID 446; active = well fitted curve in either direction with a large enough effect, not every such curve was filed as active;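 also: ME-180 cervical cancer cells given 40 pM IL-6 alongside compound; SIE-controlled beta-lactamase reporter measured as 460/530 nm FRET emission ratio; % is scaled to controls: 0 for no effect and ±100 for the full control effect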). The settings on record: ME-180 (cervical carcinoma) SIE beta-lactamase reporter, IL-6 stimulated, 5 h; at 7.69 µM (top of the series) unless noted. A digest of the protocol: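 IL-6/STAT signaling read in ME-180 cells via an SIE beta-lactamase reporter. Stimulus was 40 pM IL-6 (its AC50) for 5 hrs, so both activation and inhibition register.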
Experiment [5] concerns the target Glucocorticoid receptor (Homo sapiens) (UniProt P04150). Nature of the experiment: GR-GFP Redistribution (AID 450;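 active = compounds whose dose series gives a full or clear partial fitted curve of increased nuclear translocation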; also: potency is read from the fitted curve at half-maximal effect). The settings on record: U2OS GR-GFP nuclear translocation, laser cytometry, 2 h.
The target is the same in experiment [6]. Nature of the experiment: GR-EFC Redistribution (AID 451; calls by dose curve; also: potency is read from the fitted curve at half-maximal effect). The settings on record: CHO-K1 GR-EFC translocation, beta-gal luminescence, 2 h. A digest of the protocol: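 CHO-K1 cells expressing nuclear EA and GR-ED fragments of b-gal; compounds titrated up to 46 uM final, 2 h at 37 C. GR nuclear translocation read as complemented b-gal luminescence after 1 h RT detection.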

For experiment [7], the target named is Mitogen-activated protein kinase 10 (Mus musculus) (UniProt Q61831). Nature of the experiment: JNK3 AlphaScreen Assay (AID 530; active = well fitted curve in either direction with a large enough effect, not every such curve was filed as active;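 also: kinase came from lysate of stimulated human HepG2 cells; signal reports phosphorylation of biotinylated GST-cJun 1-79 at Ser73 with 10 µM ATP; % is scaled to controls: 0 for no effect and ±100 for the full control effect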). The settings on record: JNK3 lysate, c-Jun phosphorylation; series mostly up to 57.1 µM. The essentials: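 Pre-activated (IL-1β/TNFα) JNK3 in HepG2 lysates phosphorylates biotin-GST-cJun(1-79), 10 uM ATP; anti-phospho-cJun(Ser73) AlphaScreen read at room temperature, pH 7.6 Tris buffer. Compounds pre-incubated 15 min as titrations.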

Experiment [8] deals with 3',5'-cyclic-AMP phosphodiesterase 4B (Homo sapiens) (UniProt Q07343). Description: qHTS Assay for Inhibitors of PDE-IV (AID 607; active = well fitted activation curve with a large enough effect in the main read-out, with a control signal flat, not every such curve was filed as active; also: % of control where 0% means no effect). The settings on record: HEK293 ACTOne CNG channel cells, membrane potential fluorescence; series mostly up to 22.9 µM. A digest of the protocol:
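Live HEK293 cells with a modified cyclic nucleotide-gated (CNG) channel report intracellular cAMP via membrane-potential dye fluorescence (ex 535/em 590 nm). Endogenous PDE-IV was targeted. Compounds were tested at up to 22.9 uM final; RO 20-1724 100 uM served as control.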
(In general: qHTS replaces the single test concentration by a dilution series.)

In experiment [9] the target is Cytochrome P450 3A4 (Homo sapiens) (UniProt P08684). Description: qHTS Assay for Inhibitors and Substrates of Cytochrome P450 3A4 (AID 884). Also: potency is read from the fitted curve at half-maximal effect; nearly all actives have a fitted effect of over 50% in size. The following applies: recombinant CYP3A4, Luciferin-PPXE luminescence; series mostly up to 57.1 µM. A digest of the protocol:
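20 nM human CYP3A4 with 25 uM Luciferin-PPXE (at KM) in 200 mM KPO4, preincubated 10 min with compound; NADPH regeneration started a 60 min RT reaction. Luciferin detected by luminescence, normalized to 57 uM ketoconazole as full inhibition.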

Experiment [10] shares this target. Nature of the experiment: qHTS Assay for Activators of Cytochrome P450 3A4 (AID 885). Also: nearly all actives have a fitted effect of over 65% in size. The following applies: recombinant CYP3A4, Luciferin-PPXE luminescence, 60 min; series mostly up to 57.1 µM. A digest of the protocol:
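Quantitative HTS format: compounds preincubated with 20nM human CYP3A4 and Luciferin-PPXE substrate at KM, reaction started by NADPH regeneration, stopped after 60 min, luciferase luminescence read 20 min later.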

For experiment [11], the target named is Dual specificity protein kinase CLK4 (Homo sapiens) (UniProt Q9HAZ1). Description: qHTS Assay for Inhibitors of CDC-like Kinase 4 (ADP-FP Assay) (AID 1795).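 Also: recombinant human CLK4 phosphorylating RS repeat peptide at 1 µM ATP; % is scaled to controls: 0 for no effect and ±100 for the full control effect; nearly all actives have a fitted effect of over 60% in size.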 The following applies: Transcreener ADP fluorescence polarization; series mostly up to 50 µM. A digest of the protocol: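 Inhibition of ADP formation by 6.25 nM Clk4 is measured using 1 uM ATP and 100 uM RS repeat peptide over one hour. Produced ADP displaces a fluorescent tracer from antibody, lowering polarization.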
Chain of Dual specificity protein kinase CLK4 (Homo sapiens) (Q9HAZ1 whole entry, looked up): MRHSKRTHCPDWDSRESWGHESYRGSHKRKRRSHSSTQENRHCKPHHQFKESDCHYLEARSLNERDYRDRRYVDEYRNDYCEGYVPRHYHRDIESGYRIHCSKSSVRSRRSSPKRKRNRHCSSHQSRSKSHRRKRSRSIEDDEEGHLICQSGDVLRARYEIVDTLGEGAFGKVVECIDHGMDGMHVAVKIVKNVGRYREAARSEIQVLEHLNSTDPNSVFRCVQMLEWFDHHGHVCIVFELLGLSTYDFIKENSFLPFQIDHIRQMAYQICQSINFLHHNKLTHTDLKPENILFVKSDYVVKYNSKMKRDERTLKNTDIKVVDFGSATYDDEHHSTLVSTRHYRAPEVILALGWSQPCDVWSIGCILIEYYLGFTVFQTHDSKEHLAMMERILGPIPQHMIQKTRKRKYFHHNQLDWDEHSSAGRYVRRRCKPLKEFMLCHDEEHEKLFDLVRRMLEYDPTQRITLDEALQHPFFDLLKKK

The target of experiment [12] is Ubiquitin carboxyl-terminal hydrolase 1 (Homo sapiens) (UniProt O94782). Description: Inhibitors of USP1/UAF1: Pilot qHTS (AID 504865).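 Also: rhodamine fluorescence freed from ubiquitin-rhodamine substrate followed over time; top concentration of the series differs between compounds; % is scaled to controls: 0 for no effect and ±100 for the full control effect; nearly all actives have a fitted effect of over 35% in size.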 The settings on record: purified USP1/UAF1, Ub-rhodamine cleavage fluorescence; series mostly up to 54.9 µM. A digest of the protocol:
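Kinetic fluorescence assay: 1nM USP1/UAF1, 15 min compound preincubation, then 150nM Ub-Rho; 480/540 nm.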

Experiment [13] is described as follows: Primary qHTS for small molecule stabilizers of the endoplasmic reticulum resident proteome: Secreted ER Calcium Modulated Protein (SERCaMP) assay (AID 1508630). Also: % is scaled to controls: 0 for no effect and ±100 for the full control effect. The settings on record: SH-SY5Y GLuc-SERCaMP (Gaussia luciferase released on ER calcium loss) secretion, thapsigargin, luminescence; series mostly up to 38.4 µM. The essentials:
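GLuc-SERCaMP-expressing SH-SY5Y cells, pretreated 16 h with compound, are challenged with thapsigargin to empty ER calcium stores; after 4 h, coelenterazine is added directly to the medium and luminescence is imaged.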

Experiment [14] is described as follows: NFAT Signaling Pathway (AID 444; active = well fitted curve in either direction with a large enough effect, not every such curve was filed as active). The following applies: Jurkat NFAT-bla M1, carbachol, beta-lactamase ratio, 5 h; at 7.69 µM (top of the series) unless noted. The essentials:
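Jurkat cells with NFAT-driven β-lactamase reporter and co-expressed M1 receptor, stimulated with carbachol (final 1 uM, ~EC50), compound titration, 5 h at 37 °C. CCF4 loaded 1 h at RT; 460/530 nm ratio gave %activity and AC50.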

The target in experiment [15] is Cytochrome P450 2C19 (Homo sapiens) (UniProt P33261). Nature of the experiment: qHTS Assay for Inhibitors and Substrates of Cytochrome P450 2C19 (AID 899). Also: potency is read from the fitted curve at half-maximal effect; nearly all actives have a fitted effect of over 60% in size. The settings on record: recombinant CYP2C19, luciferin-H EGE luminescence; series mostly up to 57.1 µM. A digest of the protocol:
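5 nM human CYP2C19 with 10uM Luciferin-H EGE (at KM) in 50mM KPO4, compound preincubated 10 min at 37C, then NADPH regeneration for 60 min at 37C. Luciferin read by luminescence after detection reagent; normalized to 57uM ketoconazole as full inhibition.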

SMILES strings stand for the structures. Values without a mark were called inactive. Results filed as inconclusive are left out. Activity calls are given as the source filed them. Unless noted, calls follow the shape of the dose curve; as a rule, active = well fitted curve in the direction sought with a large enough effect; inconclusive = small, poorly fitted or top-dose-only effect, or another doubt; inactive = no such curve, though single readings can be large; an effect the other way counts as inactive or inconclusive.

Chain of Cytochrome P450 3A4 (Homo sapiens) (P08684 whole entry, looked up): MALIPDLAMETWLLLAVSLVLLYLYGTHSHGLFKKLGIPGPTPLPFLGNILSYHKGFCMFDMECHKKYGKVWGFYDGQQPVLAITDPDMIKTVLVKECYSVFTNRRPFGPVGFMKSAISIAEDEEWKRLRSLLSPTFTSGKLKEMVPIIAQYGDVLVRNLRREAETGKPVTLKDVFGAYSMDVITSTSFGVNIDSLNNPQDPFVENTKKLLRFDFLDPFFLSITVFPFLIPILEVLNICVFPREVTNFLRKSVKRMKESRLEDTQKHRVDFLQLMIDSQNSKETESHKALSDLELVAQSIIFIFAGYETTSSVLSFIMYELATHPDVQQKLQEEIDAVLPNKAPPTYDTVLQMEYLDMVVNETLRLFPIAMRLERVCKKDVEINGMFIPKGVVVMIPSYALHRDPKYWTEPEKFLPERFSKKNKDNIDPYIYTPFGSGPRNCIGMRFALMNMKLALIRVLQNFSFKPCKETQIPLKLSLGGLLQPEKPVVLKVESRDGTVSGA
Chain of Ubiquitin carboxyl-terminal hydrolase 1 (Homo sapiens) (O94782 whole entry, looked up): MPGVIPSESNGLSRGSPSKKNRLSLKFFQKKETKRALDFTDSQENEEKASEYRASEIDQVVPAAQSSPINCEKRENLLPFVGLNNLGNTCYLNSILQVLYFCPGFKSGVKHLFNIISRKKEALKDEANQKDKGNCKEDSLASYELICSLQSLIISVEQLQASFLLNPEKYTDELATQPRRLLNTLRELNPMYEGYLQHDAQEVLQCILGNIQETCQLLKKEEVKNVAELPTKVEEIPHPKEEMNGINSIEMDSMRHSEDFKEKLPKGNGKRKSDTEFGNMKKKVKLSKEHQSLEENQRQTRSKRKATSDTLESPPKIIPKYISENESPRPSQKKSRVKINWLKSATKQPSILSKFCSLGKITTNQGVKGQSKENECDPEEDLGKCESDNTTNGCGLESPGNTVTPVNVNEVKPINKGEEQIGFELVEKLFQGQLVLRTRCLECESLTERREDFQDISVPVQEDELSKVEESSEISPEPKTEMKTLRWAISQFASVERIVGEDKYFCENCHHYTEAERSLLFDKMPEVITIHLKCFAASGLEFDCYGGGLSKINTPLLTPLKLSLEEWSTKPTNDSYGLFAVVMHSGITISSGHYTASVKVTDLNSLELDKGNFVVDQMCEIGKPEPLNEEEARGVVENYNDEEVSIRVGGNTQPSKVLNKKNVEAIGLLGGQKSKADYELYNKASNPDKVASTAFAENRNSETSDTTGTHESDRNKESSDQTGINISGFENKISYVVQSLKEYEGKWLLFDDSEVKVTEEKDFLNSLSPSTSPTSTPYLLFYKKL
Chain of 3',5'-cyclic-AMP phosphodiesterase 4B (Homo sapiens) (Q07343 whole entry, looked up): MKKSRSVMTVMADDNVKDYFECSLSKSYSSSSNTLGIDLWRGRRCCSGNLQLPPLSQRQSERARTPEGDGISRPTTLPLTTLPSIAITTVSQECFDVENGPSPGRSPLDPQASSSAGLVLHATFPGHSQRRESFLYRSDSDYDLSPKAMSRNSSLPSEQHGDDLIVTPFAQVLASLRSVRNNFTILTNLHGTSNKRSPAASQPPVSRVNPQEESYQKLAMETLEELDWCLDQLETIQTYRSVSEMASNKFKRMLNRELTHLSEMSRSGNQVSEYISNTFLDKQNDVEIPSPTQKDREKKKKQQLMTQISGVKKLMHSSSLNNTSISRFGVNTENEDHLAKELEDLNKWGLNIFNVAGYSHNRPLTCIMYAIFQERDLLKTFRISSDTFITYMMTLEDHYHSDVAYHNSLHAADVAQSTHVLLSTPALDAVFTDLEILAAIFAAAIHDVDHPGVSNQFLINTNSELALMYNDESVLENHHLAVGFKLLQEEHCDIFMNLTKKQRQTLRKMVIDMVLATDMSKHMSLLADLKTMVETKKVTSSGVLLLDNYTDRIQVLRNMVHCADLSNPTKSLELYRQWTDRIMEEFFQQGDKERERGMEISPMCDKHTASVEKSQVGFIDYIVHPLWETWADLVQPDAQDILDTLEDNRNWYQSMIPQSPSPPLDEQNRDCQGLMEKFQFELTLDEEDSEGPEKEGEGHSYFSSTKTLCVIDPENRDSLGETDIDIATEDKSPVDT
Chain of Cytochrome P450 1A2 (Homo sapiens) (P05177 whole entry, looked up): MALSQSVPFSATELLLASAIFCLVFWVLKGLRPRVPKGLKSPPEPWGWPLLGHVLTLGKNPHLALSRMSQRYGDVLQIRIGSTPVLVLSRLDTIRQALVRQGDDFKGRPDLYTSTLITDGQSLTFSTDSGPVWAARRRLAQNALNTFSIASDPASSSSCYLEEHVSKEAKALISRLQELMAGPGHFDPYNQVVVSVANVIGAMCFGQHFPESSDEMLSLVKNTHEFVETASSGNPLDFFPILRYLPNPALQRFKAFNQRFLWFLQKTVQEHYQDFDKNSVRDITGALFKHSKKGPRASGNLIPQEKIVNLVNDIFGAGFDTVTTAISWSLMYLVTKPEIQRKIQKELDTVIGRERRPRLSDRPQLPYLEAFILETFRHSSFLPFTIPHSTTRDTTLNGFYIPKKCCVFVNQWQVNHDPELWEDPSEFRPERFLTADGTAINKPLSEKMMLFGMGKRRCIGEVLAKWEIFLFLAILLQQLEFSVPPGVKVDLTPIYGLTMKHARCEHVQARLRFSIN
Chain of Glucocorticoid receptor (Homo sapiens) (P04150 whole entry, looked up, the tested form may be a part): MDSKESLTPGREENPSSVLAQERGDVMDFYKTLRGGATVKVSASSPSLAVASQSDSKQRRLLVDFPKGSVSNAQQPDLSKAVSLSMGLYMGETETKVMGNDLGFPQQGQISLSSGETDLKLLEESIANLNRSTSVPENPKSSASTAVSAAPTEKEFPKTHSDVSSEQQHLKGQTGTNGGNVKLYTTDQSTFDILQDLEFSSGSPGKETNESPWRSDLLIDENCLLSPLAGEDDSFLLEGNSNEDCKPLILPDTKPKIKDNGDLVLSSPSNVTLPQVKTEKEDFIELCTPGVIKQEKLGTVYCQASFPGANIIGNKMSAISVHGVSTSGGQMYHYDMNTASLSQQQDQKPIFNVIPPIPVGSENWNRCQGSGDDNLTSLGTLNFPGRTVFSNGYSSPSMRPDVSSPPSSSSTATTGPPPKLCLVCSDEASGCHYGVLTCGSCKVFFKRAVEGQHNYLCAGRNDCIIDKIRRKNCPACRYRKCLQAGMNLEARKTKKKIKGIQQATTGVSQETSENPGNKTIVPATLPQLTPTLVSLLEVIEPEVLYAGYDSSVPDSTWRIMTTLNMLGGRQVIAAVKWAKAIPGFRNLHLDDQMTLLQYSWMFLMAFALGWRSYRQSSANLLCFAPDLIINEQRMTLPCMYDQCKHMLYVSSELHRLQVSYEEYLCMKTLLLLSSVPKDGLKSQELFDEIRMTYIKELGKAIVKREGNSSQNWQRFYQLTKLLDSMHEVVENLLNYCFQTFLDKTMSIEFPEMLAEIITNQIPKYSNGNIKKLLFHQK
Chain of Cytochrome P450 2C19 (Homo sapiens) (P33261 whole entry, looked up): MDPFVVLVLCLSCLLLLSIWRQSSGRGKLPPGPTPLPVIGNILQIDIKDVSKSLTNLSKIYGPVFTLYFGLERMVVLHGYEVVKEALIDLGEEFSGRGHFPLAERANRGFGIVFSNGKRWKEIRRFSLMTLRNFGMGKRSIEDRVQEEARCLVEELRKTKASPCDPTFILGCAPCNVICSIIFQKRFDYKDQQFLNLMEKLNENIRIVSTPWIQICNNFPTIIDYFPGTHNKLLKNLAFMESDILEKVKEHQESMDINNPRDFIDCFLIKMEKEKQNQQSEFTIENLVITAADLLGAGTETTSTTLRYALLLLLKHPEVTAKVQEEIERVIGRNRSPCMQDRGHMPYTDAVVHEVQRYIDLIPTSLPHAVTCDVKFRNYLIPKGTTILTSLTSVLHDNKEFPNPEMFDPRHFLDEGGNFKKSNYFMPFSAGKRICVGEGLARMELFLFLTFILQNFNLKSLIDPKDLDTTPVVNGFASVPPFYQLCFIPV

For the compound `COc1ccc(CNc2ncncc2-c2cccc(NS(C)(=O)=O)c2)c(OC)c1`, the Potency is more than 2.29 µM in experiment [1]; 15.8 µM (active) in experiment [3]; more than 46 µM in [5]; more than 46 µM in experiment [6]; 0.251 µM (active) in [9]. In [2], the activity change, negative = inhibition is -14.5%. Further, the activity, negative = inhibition in experiment [4] was 17.9%. Besides, the Potency entry in [7], in experiment [8], in experiment [10], in experiment [11] and in [12] was “inactive” in each case. The outcome in [13] was inactive.
`CN(C)C(=O)c1ccc(-c2ccc3ncnc(N4CCOCC4)c3c2)cc1`: the values for the Potency in [1] and in [6] were more than 11.4 µM and more than 46 µM, respectively. Also, the activity change, negative = inhibition is -25.6% in [2] and 11.5% in experiment [14]. For the same compound, the Potency entry in experiment [3], in [7], in experiment [8], in experiment [10], in experiment [11] and in experiment [12] was “inactive” in each case. Besides, the activity, negative = inhibition in experiment [4] was -8.9%. The result in [13] was inactive.
As to `CN(Cc1ccco1)c1nc(-c2ccc3c(c2)OCO3)nc2ccccc12`, the Potency in [1] is more than 11.4 µM; in [3] it was 0.501 µM (active); in experiment [5], more than 46 µM; in experiment [6] it was more than 46 µM; in experiment [9], 1.58 µM (active); in [15], 7.94 µM (active). The activity change, negative = inhibition in experiment [2] is 17%. Moreover, the activity, negative = inhibition in [4] was 1.32%. In addition, the Potency result in experiment [7], in [10], in experiment [11] and in [12] was “inactive” each time. The outcome in [13] was inactive.
Regarding `COCCn1c(=O)c(-c2cccc(F)c2)nc2cncnc21`, the Potency was more than 11.4 µM in [1], 2 µM (active) in [3], more than 9.22 µM in experiment [5] and more than 46 µM in experiment [6]. The figures for the activity change, negative = inhibition in experiment [2] and in [14] were -16% and -5.24%, respectively. Moreover, the activity, negative = inhibition in [4] was -1.12%. The Potency entry in experiment [7], in experiment [10], in experiment [11] and in experiment [12] was “inactive” throughout. Moreover, the outcome in experiment [13] was inactive.
Take `CN(C)C(=O)c1ccc(-c2cncnc2-n2ccnc2)cc1`: the Potency in experiment [1] is more than 11.4 µM; in experiment [3], 20 µM (active); in [5], more than 46 µM; in [6], more than 46 µM. Also, the figures for the activity change, negative = inhibition in experiment [2] and in experiment [14] were -3.64% and 13%, respectively. Further, the activity, negative = inhibition in experiment [4] is 3.39%. In addition, the Potency result in experiment [7], in [8], in experiment [10] and in experiment [11] was “inactive” in each case. For the same compound, the outcome in experiment [13] was inactive.
`c1ccc(CNc2nc(-c3ccoc3)nc3ccccc23)cc1`: the Potency in [1] was more than 2.29 µM; in experiment [5] it was more than 46 µM; in experiment [6], more than 46 µM. For the same compound, the activity change, negative = inhibition in experiment [2] is -9.34%. Also, the activity, negative = inhibition in experiment [4] was 12.7%. Besides, the Potency entry in experiment [7], in experiment [10], in experiment [11] and in [12] was “inactive” each time. In experiment [13], the result was inactive.
Turning to `CN(Cc1ccco1)c1cc(-c2cccnc2)ncn1`, the Potency was more than 11.4 µM in experiment [1]; 0.316 µM (active) in experiment [3]; more than 46 µM in [5]; more than 46 µM in experiment [6]; 3.16 µM (active) in [9]. In addition, the activity change, negative = inhibition in [2] is 11.4%; in experiment [14] it was -0.973%. Besides, the Potency result in [7], in [8], in experiment [10], in experiment [11] and in [12] was “inactive” in each case. Also, the result in [13] was inactive.

(Values after PubChem BioAssay (NCATS).)
